# Assay results as given in PubChem BioAssay AID1751 (National Center for Advancing Translational Sciences (NCATS), 2009).
# “And” between values parts separate entries of the source, which are not always exact repeats. Equal values may be shown once. Inconclusive results are not listed. The source made the active and inactive calls. Calls follow the shape of the dose curve; as a rule, active = well fitted activation curve with a large enough effect; inconclusive = small, poorly fitted or top-dose-only effect; inactive = no such curve, though single readings can be large or run the other way.
# Target: Pyruvate kinase PKM (Homo sapiens) (UniProt P14618)
# Sequence (P14618 whole entry, looked up, canonical isoform): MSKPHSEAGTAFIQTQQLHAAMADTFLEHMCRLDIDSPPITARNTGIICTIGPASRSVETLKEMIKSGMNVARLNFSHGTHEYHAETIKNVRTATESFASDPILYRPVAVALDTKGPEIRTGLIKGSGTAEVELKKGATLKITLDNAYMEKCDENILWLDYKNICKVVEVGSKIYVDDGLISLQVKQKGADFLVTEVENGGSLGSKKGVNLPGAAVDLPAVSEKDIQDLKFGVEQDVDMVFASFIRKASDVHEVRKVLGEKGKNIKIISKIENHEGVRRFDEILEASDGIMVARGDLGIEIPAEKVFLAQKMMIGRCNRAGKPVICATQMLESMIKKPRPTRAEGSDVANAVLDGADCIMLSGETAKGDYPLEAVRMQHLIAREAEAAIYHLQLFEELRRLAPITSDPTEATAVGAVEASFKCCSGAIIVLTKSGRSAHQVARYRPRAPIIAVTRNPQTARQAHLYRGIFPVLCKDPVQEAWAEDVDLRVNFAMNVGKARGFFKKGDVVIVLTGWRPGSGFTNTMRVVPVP
# Experiment: Confirmation Concentration-Response Assay for Activators of Human Muscle isoform 2 Pyruvate Kinase
# Details: purified hPK-M2, Kinase-Glo ATP luminescence, 1 h; series mostly up to 57.5 µM; activation (negative = inhibition): at the top concentration
# From the text: NIH Chemical Genomics Center [NCGC] Matthew G. Vander Heiden, M.D., Ph.D. [Harvard Medical School, 77 Avenue Louis Pasteur, Boston, MA 02115] MLPCN Grant: 1 R03 MH085679-01 NCGC Assay Overview: Human pyruvate kinase muscle 2 (hPK-M2) enzyme was supplied as a highly purified (>95% pure) preparation from Harvard Medical School and assayed for its ability to generate ATP from ADP using phosphoenolpyruvate (PEP) as a substrate. ATP generation was detected in a coupled reaction by luciferase-mediated luminescence, an ATP-dependent process. Pyruvate kinase substrates, PEP and ADP, were present in the assay at Km and approximately 10-fold below Km respectively. The enzyme was assayed at an intermediate level of activity to screen for both inhibitors and activators.
# NCGC Assay Protocol Summary: Three uL of substrate mix (at r.t.) in assay buffer (50 mM Imidazole pH7.2, 50 mM KCl, 7 mM MgCl2, 0.01% Tween 20, 0.05% BSA) was dispensed into white solid bottom 1,536 well microtiter plates so that the final concentrations of substrates in the assay were 0.1 mM ADP and 0.5 mM PEP. 23 nL of compound were delivered by a pin tool and 1 uL of enzyme mix (final concentration of 0.1 nM) in assay buffer (4 degree Celsius) was added. Plates were incubated at room temperature for 1 hour. Two uL of detection mix (Kinase-Glo, Promega; at 4 degree Celsius protected from light) was added and luminescence read by a ViewLux (Perkin Elmer) at 1 second exposure/plate. Data were normalized to the uninhibited (column 3) and AC100 inhibition (no enzyme in column 2). To monitor activation, the first column contained a titration of the activator, NCGC00031955-03 (16-point 1:2 dilutions in duplicate starting at 57 uM) and the first 16 rows of column 4 contained 57 uM of NCGC00031955-03.
SMILES,Potency,activation (negative = inhibition)
Cn1c2cc(S(C)=O)sc2c2cnn(Cc3ccccc3F)c(=O)c21 (stereo not drawn),16 nM (active),
Cc1cc(C)nc(SCCc2ccncc2)n1,,-4.36% (inactive)
Cc1cc2c(s1)c1cnn(Cc3ccc(C(C)C)cc3)c(=O)c1n2C,63.5 nM (active),
COc1ccc(Cn2ncc3c4sc(C)cc4n(C)c3c2=O)cc1F,127 nM (active),
C[C@@H]1CN(S(=O)(=O)c2c(F)cccc2F)CCN1S(=O)(=O)c1ccc2c(c1)OCCO2,1790 nM (active),
O=S(=O)(NCCCNS(=O)(=O)c1c(F)cccc1F)c1ccc2c(c1)OCCO2,2840 nM (active),
Cc1cc2c(s1)c1cnn(Cc3cccc(Cl)c3)c(=O)c1n2C,101 nM (active),
Cn1c2cc(C#N)sc2c2cnn(Cc3ccccc3F)c(=O)c21,11.3 µM (active) and 22.5 nM (active),
Cc1cc2c(s1)c1cnn(Cc3cc(C(F)(F)F)cc(Cl)c3F)c(=O)c1n2C,20.1 nM (active),
Cc1cc2c(s1)c1c(C)nn(Cc3ccccc3F)c(=O)c1n2C,20100 nM (active),
Cc1cc2c(s1)c1cnn(Cc3ccc(Cl)cc3)c(=O)c1n2C,201 nM (active),
Cn1c2cc([N+](=O)[O-])sc2c2cnn(Cc3ccccc3F)c(=O)c21,12.7 nM (active),
Cn1c2cc(CO)sc2c2cnn(Cc3ccccc3F)c(=O)c21,28.4 nM (active),
O=S(=O)(NC1CCN(S(=O)(=O)c2ccc3c(c2)OCCO3)CC1)c1c(F)cccc1F,2530 nM (active),
Cc1cc2c(s1)c1cnn(Cc3ccccc3F)c(=O)c1n2C,40.1 nM (active),
N#Cc1cc(-c2ccccc2)cnc1Sc1ccccc1,,-17.8% (inactive)
O=C1NC(=S)S/C1=C1\Sc2ccccc2N1CCCS(=O)(=O)O,,-46.2% (inactive)

SMILES,Potency,activation (negative = inhibition)
C[C@H]1CN(S(=O)(=O)c2c(F)cccc2F)CCN1S(=O)(=O)c1ccc2c(c1)OCCO2,3570 nM (active),
O=S(=O)(NCCCCCCNS(=O)(=O)c1c(F)cccc1F)c1ccc2c(c1)OCCO2,4010 nM (active),
Cc1cc2c(s1)c1cnn(Cc3ccc(C)c(F)c3F)c(=O)c1n2C,56.6 nM (active),
O=S(=O)(c1ccc(Cl)cc1)N1CCN(S(=O)(=O)c2ccc3c(c2)OCCO3)CC1,56.6 nM (active),
Cc1ccc(Cn2ncc3c4sc(C)cc4n(C)c3c2=O)c(C)c1,56.6 nM (active),
CCCc1cc(F)c(S(=O)(=O)N2CCN(S(=O)(=O)c3ccc4c(c3)OCCO4)CC2)cc1F,800 nM (active),
O=S(=O)(c1ccc2c(c1)OCCO2)N1CCN(S(=O)(=O)c2cccc[n+]2[O-])CC1,8970 nM (active),
Cn1c2cc(B(O)O)sc2c2cnn(Cc3ccccc3F)c(=O)c21,6350 nM (active),
Cn1c2ccsc2c2cnn(Cc3ccccc3F)c(=O)c21,318 nM (active),
Cc1cc2c(s1)c1cnn(Cc3ccc(F)cc3F)c(=O)c1n2C,25.3 nM (active),
O=S(=O)(c1ccccc1)N1CCN(S(=O)(=O)c2ccc3c(c2)OCCO3)CC1,160 nM (active),
Cc1ccc(NS(=O)(=O)c2ccc3c(c2)CCC(=O)N3)cc1C,163 nM (active),
CCN1CCc2c(sc(NC(=S)NC(=O)c3ccccc3)c2C#N)C1,,-9.17% (inactive)
COc1ccc(S(=O)(=O)N2CCN(S(=O)(=O)c3c(F)cccc3F)CC2)cc1,56.6 nM (active),
COc1ccc2c(c1)CCc1c(C(=O)NC3CCCCC3)noc1-2,,-41.1% (inactive)
O=S(=O)(NCC1CN(S(=O)(=O)c2c(F)cccc2F)C1)c1ccc2c(c1)OCCO2,2530 nM (active),
